Measured values: PubChem BioAssay (EPA / NIEHS)
Results filed as inconclusive are left out. Calls of active or inactive are those of the source. Rule for the calls: active = hit-call score of the fitted dose curve at least 0.9, where 1 is the maximum; inconclusive = response in the unintended direction; inactive = score below 0.9.

Tested on: not listed separately
Assay: ATG_M_19_TRANS: Attagene TRANS-FACTORIAL HepG2 Assay for M19 Transcription Factor (Internal Marker) (AID 2282974)
Conditions: HepG2 Attagene TRANS-FACTORIAL M19 internal marker reporter
Summary of the method: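 Measured here: internal-marker reporter transcript from HepG2 cells transfected with MRTUs, harvested at 24 h. cDNA PCR products were 6-FAM labelled by primer extension, cut with HpaI for 2 h at 37 C, and resolved by CE.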

outcome, inactive:
CCCC(=O)O
CCCCCCCC(=O)OC
CCN(CC)CCOc1ccc(C(=C(Cl)c2ccccc2)c2ccccc2)cc1
O=[Si]=O
Cc1cn([C@H]2C=C[C@@H](CO)O2)c(=O)[nH]c1=O
COc1ccc(OC(F)(F)F)cc1CN[C@H]1CCCN[C@H]1c1ccccc1
OCC(CO)n1cnc(-c2ccc(F)cc2)c1-c1ccnc(Oc2ccccc2)n1
C/C=C/C=C/C(=O)O
Cc1c(C)c2c(c(C)c1O)CCC(C)(COc1ccc(CC3SC(=O)NC3=O)cc1)O2 (stereo unspecified)
CSc1ccc(Oc2ccc(S(N)(=O)=O)cc2CN(C)C)cc1C
CC(C)COC(=O)CCCCC(=O)OCC(C)C
CC(=O)O[C@]1(C(C)=O)CC[C@H]2[C@@H]3C=C(Cl)C4=CC(=O)[C@@H]5C[C@@H]5[C@]4(C)[C@H]3CC[C@@]21C
Cc1cc(SC2=C(O)C[C@@](CCc3ccc(N)cc3)(C(C)C)OC2=O)c(C(C)(C)C)cc1CO
CCCCCCCCCC[N+](C)(C)[O-]
CS(=O)(=O)c1ccc([C@@H](C[C@H]2CCC(=O)C2)C(=O)Nc2cnccn2)cc1Cl
O=C(NS(=O)(=O)/C=C/c1cccs1)c1ccc(F)cc1Br
CC(C)c1cccc(C(C)C)c1
CN(C)C(=O)NC1(c2ccccc2)CCN(CC[C@@]2(c3ccc(F)c(F)c3)CN(C(=O)c3ccccc3)CCO2)CC1
CC1(C)C(=O)NC(=O)N1CO

Tested on: not listed separately
Assay: ATG_GAL4_TRANS: Attagene TRANS-FACTORIAL HepG2 Assay for GAL4 (Internal Marker) (AID 2282976)
Conditions: HepG2 Attagene TRANS GAL4 internal marker reporter
Summary of the method: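 Background-control readout: GAL4-UAS reporter transcript in transiently transfected HepG2 cells after 24 h compound exposure. Measured by RT-PCR, 6-FAM primer extension, HpaI digest and capillary electrophoresis; gain-of-signal fit versus DMSO.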

outcome, inactive:
CCN(CC)CCOc1ccc(C(=C(Cl)c2ccccc2)c2ccccc2)cc1
O=[Si]=O
C/C=C/C=C/C(=O)O
O=C(N[C@@H](c1ccccc1)[C@@H]1CCCCN1)c1cccc(C(F)(F)F)c1Cl
CSc1ccc(Oc2ccc(S(N)(=O)=O)cc2CN(C)C)cc1C
CC(=O)O[C@]1(C(C)=O)CC[C@H]2[C@@H]3C=C(Cl)C4=CC(=O)[C@@H]5C[C@@H]5[C@]4(C)[C@H]3CC[C@@]21C
CC(C)NCC(O)c1ccc(O)c(O)c1 (stereo unspecified)
O=C(NS(=O)(=O)/C=C/c1cccs1)c1ccc(F)cc1Br
O=C(O)c1[nH]n(-c2ccc(S(=O)(=O)O)cc2)c(=O)c1N=Nc1ccc(S(=O)(=O)O)cc1
CC1(C)C(=O)NC(=O)N1CO

Biological target: Estrogen-related receptor gamma (Homo sapiens) (UniProt P62508)
Assay: ATG_ERRg_TRANS: Attagene TRANS-FACTORIAL HepG2 Assay for human Estrogen-Related Receptor gamma (ERRg) (AID 2282977);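 note: hits increase reporter signal over DMSO so potencies reflect activators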
Conditions: HepG2 Attagene TRANS reporter, ERRg transactivation
Summary of the method: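 Exogenous NR-Gal4 chimera activity was assessed in HepG2 cells bearing transfected GAL4-UAS reporters. After 24 h dosing, total RNA underwent RT-PCR, fluorescent primer extension and HpaI digestion before capillary electrophoresis, with gain of signal scored against DMSO.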

Estrogen-related receptor gamma (Homo sapiens), sequence (P62508 whole entry, looked up): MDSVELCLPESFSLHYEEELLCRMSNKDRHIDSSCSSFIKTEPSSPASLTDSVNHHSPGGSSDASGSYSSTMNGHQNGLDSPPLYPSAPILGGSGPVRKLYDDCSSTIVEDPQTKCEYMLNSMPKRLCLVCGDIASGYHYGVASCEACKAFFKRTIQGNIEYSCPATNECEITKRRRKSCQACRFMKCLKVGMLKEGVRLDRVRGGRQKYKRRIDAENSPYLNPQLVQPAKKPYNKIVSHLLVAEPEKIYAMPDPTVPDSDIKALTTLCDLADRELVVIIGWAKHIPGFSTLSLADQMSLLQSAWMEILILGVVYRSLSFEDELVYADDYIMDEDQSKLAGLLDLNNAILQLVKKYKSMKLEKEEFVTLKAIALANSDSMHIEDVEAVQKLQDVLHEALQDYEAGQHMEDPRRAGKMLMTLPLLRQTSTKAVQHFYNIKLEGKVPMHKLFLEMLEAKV

outcome, inactive:
CCCC(=O)O
O=[Si]=O
O=C(N[C@@H](c1ccccc1)[C@@H]1CCCCN1)c1cccc(C(F)(F)F)c1Cl
CC(COCC(C)OC(=O)c1ccccc1)OC(=O)c1ccccc1 (stereo unspecified)
Cc1ccc(C(C)(C)C)c(O)c1
Cc1cc(SC2=C(O)C[C@@](CCc3ccc(N)cc3)(C(C)C)OC2=O)c(C(C)(C)C)cc1CO
CCCCCCCCCC[N+](C)(C)[O-]
